10 compounds from PubChem BioAssay (NCI) can be followed below.

About 79,000 compounds went through this panel and 15% of them were active in at least one assay; those are over-represented in the sample as a whole. A number with no mark means an inactive call. The source made the active and inactive calls. Rule as the data show it: active = growth inhibition above about 70%; inactive = the rest.

Assay [1] is described as follows: NCI Yeast Anticancer Drug Screen. Data for the rad50 strain (AID 155).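 Also: 0% = growth of vehicle-only cultures of the same strain.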 As to conditions: S. cerevisiae rad50 strain growth inhibition, stronger effect = higher value. The method in brief:
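DNA repair mutant yeast, compound exposure, growth read-out; inhibition is taken relative to vehicle.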

The nature of assay [2]: NCI Yeast Anticancer Drug Screen. Data for the mec2-1 strain (AID 157). As to conditions: S. cerevisiae mec2-1 strain, stronger effect = higher value. The method in brief:
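Compounds were applied to mec2-1 yeast cells. Their growth was then compared with that of vehicle-treated cultures to give growth inhibition.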

Assay [3] in a line: NCI Yeast Anticancer Drug Screen. Data for the sgs1 mgt1 strain (AID 161).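 Also: 0% = growth of cultures given vehicle only.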 As to conditions: S. cerevisiae sgs1 mgt1 strain, stronger effect = higher value. Summed up:
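Percent growth inhibition was derived by comparing compound-exposed mutant yeast with vehicle-exposed cultures. The strain carries alterations in DNA damage repair.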

Assay [4] in a line: NCI Yeast Anticancer Drug Screen. Data for the cln2 rad14 strain (AID 165).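 Also: 0% = growth equal to vehicle treated cultures.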 As to conditions: S. cerevisiae cln2 rad14 strain, stronger effect = higher value. The method in brief:
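Strain: cln2 rad14 yeast, altered in cell cycle control and DNA damage repair. Read-out: growth inhibition vs vehicle.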

Assay [5] can be described thus: NCI Yeast Anticancer Drug Screen. Data for the bub3 strain (AID 167). As to conditions: S. cerevisiae bub3 mutant strain, stronger effect = higher value. Summed up: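 In this screen, a yeast mutant lacking normal mitotic checkpoint function is challenged with compound. Relative growth versus vehicle gives the inhibition value.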
Assay [6] is described as follows: NCI Yeast Anticancer Drug Screen. Data for the mlh1 rad18 strain (AID 175). As to conditions: S. cerevisiae mlh1 rad18 strain growth inhibition, stronger effect = higher value. The method in brief:
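A repair-deficient yeast strain is exposed to test compound, and growth is scored relative to vehicle-treated controls.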

The mark [7] stands for this setting: at 5.0 µM (retest, dose inferred, filed as 0.5).
[8] abbreviates: at 50.0 µM (retest, dose inferred, filed as 5.0).

Turning to `c1ccc2nc3ccccc3nc2c1`, the growth inhibition was -11% in assay [1] (setting [7]); 64% in assay [1] (setting [8]); 77.5% (active) in assay [1] (at 50.0 µM); -3% in assay [2] (setting [7]); 36% in assay [2] (setting [8]); 41.2% in assay [2] (at 50.0 µM). For the same compound, the growth inhibition in assay [3] (setting [7]) is -5%; in assay [3] (setting [8]), 16%; in assay [3] (at 50.0 µM) it was 28.4%; in assay [4] (setting [7]) it was 2%; in assay [4] (setting [8]), 36%; in assay [4] (at 50.0 µM) it was 41.8%. Also, the growth inhibition was -1% in assay [5] (setting [7]); 45% in assay [5] (setting [8]); 33.1% in assay [5] (at 50.0 µM); -11% in assay [6] (setting [7]); 65% in assay [6] (setting [8]); 75% (active) in assay [6] (at 50.0 µM).
For the compound `CN(Cc1ccccc1)CC(O)c1cc(-c2ccc(Cl)cc2)nc2ccccc12` (stereo not given), the growth inhibition was -1% in assay [1] (setting [7]); 99% (active) in assay [1] (setting [8]); 98.8% (active) in assay [1] (at 50.0 µM); 2% in assay [2] (setting [7]); 100% (active) in assay [2] (setting [8]); 98.5% (active) in assay [2] (at 50.0 µM). Besides, the growth inhibition in assay [3] (setting [7]) is 24%; in assay [3] (setting [8]), 100% (active); in assay [3] (at 50.0 µM), 99.2% (active); in assay [4] (setting [7]), 1%; in assay [4] (setting [8]) it was 99% (active); in assay [4] (at 50.0 µM), 98.4% (active). Further, the growth inhibition in assay [5] (setting [7]) was 7%; in assay [5] (setting [8]), 99% (active); in assay [5] (at 50.0 µM), 98% (active); in assay [6] (setting [7]) it was 10%; in assay [6] (setting [8]), 99% (active); in assay [6] (at 50.0 µM) it was 98.3% (active).
Regarding `O=C(NCC#CCO)C(F)(F)F`, the growth inhibition in assay [1] (setting [7]) is -15%; in assay [1] (setting [8]) it was -1%; in assay [1] (at 50.0 µM), -0.9%; in assay [2] (setting [7]), -14%; in assay [2] (setting [8]), -18%; in assay [2] (at 50.0 µM) it was 13.2%. Besides, the growth inhibition in assay [3] (setting [7]) was -3%; in assay [3] (setting [8]) it was -8%; in assay [3] (at 50.0 µM) it was 11.7%; in assay [4] (setting [7]), 3%; in assay [4] (setting [8]), 9%; in assay [4] (at 50.0 µM), 47.8%. The growth inhibition is -21% in assay [5] (setting [7]); -5% in assay [5] (setting [8]); 11.1% in assay [5] (at 50.0 µM); -5% in assay [6] (setting [7]); -10% in assay [6] (setting [8]); 45.1% in assay [6] (at 50.0 µM).
On to `CCOC(=O)C[P+](c1ccc(C)cc1)(c1ccc(C)cc1)c1ccc(C)cc1`, for which the growth inhibition in assay [1] (setting [7]) is 39%; in assay [1] (setting [8]) it was 96% (active); in assay [1] (at 50.0 µM), 96.7% (active); in assay [2] (setting [7]), 17%; in assay [2] (setting [8]), 94% (active); in assay [2] (at 50.0 µM) it was 95.6% (active). The growth inhibition in assay [3] (setting [7]) was 11%; in assay [3] (setting [8]) it was 82% (active); in assay [3] (at 50.0 µM), 95.8% (active); in assay [4] (setting [7]), 2%; in assay [4] (setting [8]), 82% (active); in assay [4] (at 50.0 µM), 89.2% (active). Further, the growth inhibition in assay [5] (setting [7]) is 21%; in assay [5] (setting [8]), 88% (active); in assay [5] (at 50.0 µM) it was 91% (active); in assay [6] (setting [7]), 6%; in assay [6] (setting [8]) it was 93% (active); in assay [6] (at 50.0 µM), 93.5% (active).
Regarding `O=c1c2ccccc2nc(-c2ccccc2)n1NC(=S)Nc1ccc(Cl)cc1[N+](=O)[O-]`, the growth inhibition is -3% in assay [1] (setting [7]); 17% in assay [1] (setting [8]); 23.1% in assay [1] (at 50.0 µM); -7% in assay [2] (setting [7]); 10% in assay [2] (setting [8]); -1.6% in assay [2] (at 50.0 µM). The growth inhibition in assay [3] (setting [7]) was 4%; in assay [3] (setting [8]), 15%; in assay [3] (at 50.0 µM) it was 40.6%; in assay [4] (setting [7]), 8%; in assay [4] (setting [8]), 14%; in assay [4] (at 50.0 µM), -29.4%. For the same compound, the growth inhibition in assay [5] (setting [7]) was -5%; in assay [5] (setting [8]), 29%; in assay [5] (at 50.0 µM), 71.4% (active); in assay [6] (setting [7]) it was 2%; in assay [6] (setting [8]), 10%; in assay [6] (at 50.0 µM), 25.8%.
`COc1ccc(C(=O)c2cc(Cl)ccc2N)cc1`: the growth inhibition in assay [1] (setting [7]) is 16%; in assay [1] (setting [8]), 93% (active); in assay [1] (at 50.0 µM), 99% (active); in assay [2] (setting [7]) it was -1%; in assay [2] (setting [8]), 87% (active); in assay [2] (at 50.0 µM), 98.2% (active). Besides, the growth inhibition was 8% in assay [3] (setting [7]); 91% (active) in assay [3] (setting [8]); 99.1% (active) in assay [3] (at 50.0 µM); -8% in assay [4] (setting [7]); 71% (active) in assay [4] (setting [8]); 92.1% (active) in assay [4] (at 50.0 µM). The growth inhibition in assay [5] (setting [7]) was 1%; in assay [5] (setting [8]), 73% (active); in assay [5] (at 50.0 µM), 99.2% (active); in assay [6] (setting [7]), -1%; in assay [6] (setting [8]) it was 95% (active); in assay [6] (at 50.0 µM), 94.2% (active).
As to `O=C(O)/C(=C/c1ccc(Cl)cc1)c1ccccc1`, the growth inhibition in assay [1] (setting [7]) was -5%; in assay [1] (setting [8]) it was 23%; in assay [1] (at 50.0 µM) it was 4.7%; in assay [2] (setting [7]), -7%; in assay [2] (setting [8]), 23%; in assay [2] (at 50.0 µM) it was 44.5%. Moreover, the growth inhibition is -3% in assay [3] (setting [7]); 27% in assay [3] (setting [8]); 10.6% in assay [3] (at 50.0 µM); -10% in assay [4] (setting [7]); 39% in assay [4] (setting [8]); 90.7% (active) in assay [4] (at 50.0 µM). The growth inhibition in assay [5] (setting [7]) is -8%; in assay [5] (setting [8]), 17%; in assay [5] (at 50.0 µM), 9.95%; in assay [6] (setting [7]), -5%; in assay [6] (setting [8]), 45%; in assay [6] (at 50.0 µM), 39.6%.
Regarding `Cc1ccc(C(=O)OCCN2CCN(c3ccccc3)CC2)c([N+](=O)[O-])c1OCc1ccccc1`, the growth inhibition in assay [1] (setting [7]) is 30%; in assay [1] (setting [8]) it was 66%; in assay [1] (at 50.0 µM), 87% (active); in assay [2] (setting [7]) it was 36%; in assay [2] (setting [8]), 43%; in assay [2] (at 50.0 µM) it was 63.9%. Also, the growth inhibition is 25% in assay [3] (setting [7]); 82% (active) in assay [3] (setting [8]); 89.3% (active) in assay [3] (at 50.0 µM); 24% in assay [4] (setting [7]); 64% in assay [4] (setting [8]); 74% (active) in assay [4] (at 50.0 µM). The growth inhibition is 28% in assay [5] (setting [7]); 70% (active) in assay [5] (setting [8]); 72.7% (active) in assay [5] (at 50.0 µM); 19% in assay [6] (setting [7]); 78% (active) in assay [6] (setting [8]); 90.6% (active) in assay [6] (at 50.0 µM).
For the compound `CC(=O)c1ccc2c(c1)CC1(C2)Cc2cc3c(c(C(=O)O)c2C1)CCC3` (stereo not given), the growth inhibition in assay [1] (setting [7]) is 0%; in assay [1] (setting [8]), 95% (active); in assay [1] (at 50.0 µM), 90.3% (active); in assay [2] (setting [7]), 10%; in assay [2] (setting [8]) it was 95% (active); in assay [2] (at 50.0 µM), 90.1% (active). The growth inhibition was 34% in assay [3] (setting [7]); 99% (active) in assay [3] (setting [8]); 94.5% (active) in assay [3] (at 50.0 µM); -3% in assay [4] (setting [7]); 95% (active) in assay [4] (setting [8]); 95% (active) in assay [4] (at 50.0 µM). The growth inhibition in assay [5] (setting [7]) was 1%; in assay [5] (setting [8]) it was 95% (active); in assay [5] (at 50.0 µM), 85.8% (active); in assay [6] (setting [7]), 15%; in assay [6] (setting [8]) it was 97% (active); in assay [6] (at 50.0 µM), 88.6% (active).
With `O=c1[nH]cnc2nc(I)[nH]c12`, the growth inhibition was 1% in assay [1] (setting [7]); 3% in assay [1] (setting [8]); 14.8% in assay [1] (at 50.0 µM); -9% in assay [2] (setting [7]); -3% in assay [2] (setting [8]); 0.05% in assay [2] (at 50.0 µM). For the same compound, the growth inhibition is -5% in assay [3] (setting [7]); 5% in assay [3] (setting [8]); -0.3% in assay [3] (at 50.0 µM); 1% in assay [4] (setting [7]); -7% in assay [4] (setting [8]); 38.5% in assay [4] (at 50.0 µM). The growth inhibition in assay [5] (setting [7]) was -1%; in assay [5] (setting [8]), -8%; in assay [5] (at 50.0 µM), 30.1%; in assay [6] (setting [7]) it was 7%; in assay [6] (setting [8]), -5%; in assay [6] (at 50.0 µM), 6%.
